Data on 38 compounds can be found in PubChem BioAssay (NCI).

The panel holds about 79,000 compounds, 15% with a hit somewhere; the sample as a whole holds those more often. Values without a mark were called inactive. Activity calls are given as the source filed them. Cut-off read from the data, not from the text of the source: active = growth inhibition above about 70%; inactive = the rest.

A short description of experiment [1]: NCI Yeast Anticancer Drug Screen. Data for the rad50 strain (AID 155).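 Note: 0% = growth of vehicle-only cultures of the same strain.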 The settings on record: S. cerevisiae rad50 strain growth inhibition; at 50.0 µM; hits give high values. The procedure, abridged:
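Relative growth inhibition (compound vs vehicle) was measured in yeast with a defined repair-gene alteration.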

The nature of experiment [2]: NCI Yeast Anticancer Drug Screen. Data for the mec2-1 strain (AID 157). Conditions: S. cerevisiae mec2-1 strain, at 50.0 µM, hits give high values. The procedure, abridged: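 Test agents were screened against the mec2-1 yeast strain, with defined DNA repair or cell cycle alteration. Growth was scored as inhibition against vehicle-only controls.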
The nature of experiment [3]: NCI Yeast Anticancer Drug Screen. Data for the sgs1 mgt1 strain (AID 161).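 Note: 0% = growth of cultures given vehicle only.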 The settings on record: S. cerevisiae sgs1 mgt1 strain, at 50.0 µM, hits give high values. The essentials:
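Genetically altered yeast, compound exposure, growth inhibition relative to vehicle.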

Experiment [4] can be described thus: NCI Yeast Anticancer Drug Screen. Data for the cln2 rad14 strain (AID 165).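 Note: 0% = growth equal to vehicle treated cultures.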 Conditions: S. cerevisiae cln2 rad14 strain, at 50.0 µM, hits give high values. The procedure, abridged: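 Growth of compound-exposed yeast (cln2 rad14 genotype) measured and expressed as inhibition relative to vehicle.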
Experiment [5] can be described thus: NCI Yeast Anticancer Drug Screen. Data for the bub3 strain (AID 167). The settings on record: S. cerevisiae bub3 mutant strain, at 50.0 µM, hits give high values. The essentials:
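Screening used yeast with an engineered genetic alteration affecting cell cycle control. Compound-exposed cultures were compared with vehicle cultures, and reduced growth was taken as inhibition.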

Experiment [6] can be described thus: NCI Yeast Anticancer Drug Screen. Data for the mlh1 rad18 strain (AID 175). Conditions: S. cerevisiae mlh1 rad18 strain growth inhibition; at 50.0 µM; hits give high values. The procedure, abridged: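 In this whole-cell yeast screen, a strain with altered DNA damage repair is challenged with compound, and its growth is measured against matched vehicle-treated controls.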

As for `COc1ccc(NS(=O)c2ccccc2OC)cc1` (stereo not drawn), the growth inhibition was 2.7% in experiment [1]; 4.5% in experiment [2]; 14.3% in experiment [3]; -18.9% in experiment [4]; 8.05% in experiment [5]; 5.5% in experiment [6].

For the compound `OC1CCCN(CCNN2CCCC2)C1` (stereo not drawn), the growth inhibition is 17.9% in experiment [1]; 9.65% in experiment [2]; 15.4% in experiment [3]; 31.1% in experiment [4]; 2.35% in experiment [5]; 15.3% in experiment [6].

For `CCOC(=O)C(NC(C)=O)C(O)c1ccc(C(C)C)cc1` (stereo not drawn), the growth inhibition is 10.8% in experiment [1]; 4.4% in experiment [2]; 8.45% in experiment [3]; -33.7% in experiment [4]; 14.8% in experiment [5]; 14.7% in experiment [6].

In the case of `CCOC(=O)c1ccc(N)c(C(O)(C(F)(F)F)C(F)(F)F)c1`, the growth inhibition is 94.5% (active) in experiment [1]; 90.7% (active) in experiment [2]; 94.1% (active) in experiment [3]; 86.3% (active) in experiment [4]; 92% (active) in experiment [5]; 95.6% (active) in experiment [6].

`CC1=N/C(=C\c2ccc(N)cc2)C(=O)N1Nc1nnc(NN2C(=O)/C(=C/c3ccc(N)cc3)N=C2C)c2ccccc12`: the growth inhibition is -11.7% in experiment [1]; -13.3% in experiment [2]; 1.2% in experiment [3]; 7.35% in experiment [4]; -30.4% in experiment [5]; -2.35% in experiment [6].

With `CCCN(CCC)C1=Nc2ccccc2-n2cnnc2C1`, the growth inhibition in experiment [1] was -22.4%; in experiment [2], 3.45%; in experiment [3], -25.6%; in experiment [4], 3.1%; in experiment [5] it was -2.25%; in experiment [6], -11.4%.

Turning to `O=C(Nc1nc2ncn(CCNCc3ccccc3)c2c(=O)[nH]1)c1ccccc1`, the growth inhibition is -7.75% in experiment [1]; -22.8% in experiment [2]; 6.25% in experiment [3]; 10.6% in experiment [4]; 15.4% in experiment [5]; 24.6% in experiment [6].

`CCn1c(O)c(C=Nc2ccccc2)s/c1=N/Nc1nc(C)c(C(C)=O)s1`: the growth inhibition was 24.6% in experiment [1]; 5.25% in experiment [2]; 17.2% in experiment [3]; 16.1% in experiment [4]; 42.9% in experiment [5]; 21.2% in experiment [6].

Consider `COC(=O)OCC1OC(OC(C)=O)C2OC(=O)OC12` (stereo not drawn), for which the growth inhibition in experiment [1] was 8.55%; in experiment [2] it was -16.9%; in experiment [3] it was -16.7%; in experiment [4], 5.45%; in experiment [5] it was 2.35%; in experiment [6], -3.15%.

For the compound `CCOC(=O)Nc1ccccc1`, the growth inhibition in experiment [1] was -1.65%; in experiment [2] it was 12.3%; in experiment [3], 1.55%; in experiment [4], -4.15%; in experiment [5] it was -6.8%; in experiment [6], 22.7%.

On to `Cc1ccc(-c2cn3c(nc4ccccc43)c(C)n2)cc1`, for which the growth inhibition in experiment [1] was -27.5%; in experiment [2] it was 5.5%; in experiment [3] it was 15.3%; in experiment [4], -7.95%; in experiment [5], 13%; in experiment [6], -29.5%.

With `O=C(O)c1ccc(O)cn1`, the growth inhibition is -4.8% in experiment [1]; -7.05% in experiment [2]; 2.55% in experiment [3]; 6.7% in experiment [4]; 3.3% in experiment [5]; 2.55% in experiment [6].

As to `O=C1CC(c2ccccc2)C(c2ccccc2)C1` (stereo not drawn), the growth inhibition in experiment [1] is 6%; in experiment [2] it was 0.45%; in experiment [3], 4.2%; in experiment [4], 4.2%; in experiment [5], -24.1%; in experiment [6] it was -0.25%.

Regarding `CNS(=O)(=O)c1ccc(Br)cc1`, the growth inhibition in experiment [1] is -15.9%; in experiment [2] it was -24.6%; in experiment [3], -9.85%; in experiment [4], -14.2%; in experiment [5], 3.35%; in experiment [6], -12.4%.

As to `CN(C)c1cccc2c1C(=O)C=CC21c2ccc(N(C)C)c3c(N(C)C)ccc(c23)C(c2ccccc2)C1c1ccccc1` (stereo not drawn), the growth inhibition was -6.15% in experiment [1]; -11.4% in experiment [2]; -4.55% in experiment [3]; -27.3% in experiment [4]; -31.6% in experiment [5]; -8.75% in experiment [6].

For the compound `Cc1ccc(C)c(C2NC(=O)c3ccccc3N2)c1` (stereo not drawn), the growth inhibition is -15.8% in experiment [1]; -9.25% in experiment [2]; -44.8% in experiment [3]; -30.2% in experiment [4]; -52.2% in experiment [5]; -19.8% in experiment [6].

Turning to `O=C(OCc1ccccc1CN1CCOCC1)c1cccc(Cl)c1`, the growth inhibition in experiment [1] was 13.8%; in experiment [2], -1.55%; in experiment [3], 17.3%; in experiment [4] it was -0.05%; in experiment [5], -6.25%; in experiment [6], 7.35%.

`CCC(CC)COC(=O)c1ccccc1C`: the growth inhibition was 7.45% in experiment [1]; -0.15% in experiment [2]; -0.85% in experiment [3]; -27.1% in experiment [4]; 15.4% in experiment [5]; 0.6% in experiment [6].

Consider `COc1c2occc2c(OC)c2c(=O)c(S(=O)(=O)NC(=O)Nc3ccc(Cl)cc3)coc12`, for which the growth inhibition was 5.7% in experiment [1]; -11.8% in experiment [2]; 3.65% in experiment [3]; -55.8% in experiment [4]; -20.3% in experiment [5]; 2.4% in experiment [6].

Take `CC(=O)OC1CCC2(C)C(=CCC3C2CCC2(C)C(/C(C)=N/NC(N)=O)CCC32)C1` (stereo not drawn): the growth inhibition is 14.4% in experiment [1]; -2.8% in experiment [2]; -0.1% in experiment [3]; -39.6% in experiment [4]; -0.6% in experiment [5]; -0.5% in experiment [6].

For the compound `Cc1cn(C2CC(N)C(C(=O)NCC(=O)O)O2)c(=O)[nH]c1=O` (stereo not drawn), the growth inhibition in experiment [1] is -19.9%; in experiment [2] it was -54.5%; in experiment [3] it was -0.6%; in experiment [4] it was 2.65%; in experiment [5], -40.1%; in experiment [6], -26.1%.

Regarding `C=C(C)COc1ccc2c(c1)CCC1C2CCC2(C)C1CCC2(C)O` (stereo not drawn), the growth inhibition in experiment [1] was 21%; in experiment [2], 0.45%; in experiment [3], 3.75%; in experiment [4], 17.6%; in experiment [5], -0.9%; in experiment [6] it was 6.6%.

Consider `CCCCOc1ccccc1C(=O)OC`, for which the growth inhibition in experiment [1] is 23.9%; in experiment [2] it was 5.55%; in experiment [3], 21.8%; in experiment [4], -0.6%; in experiment [5], 9.4%; in experiment [6] it was 18.5%.

For `COc1ccc(/C=N/N2CN(C(C)C(=O)O)B(N(CCO)CCO)N=C2N)cc1OC` (stereo not drawn), the growth inhibition in experiment [1] was 15.2%; in experiment [2] it was 5.3%; in experiment [3] it was 7.55%; in experiment [4] it was 20.9%; in experiment [5] it was 7.65%; in experiment [6], 20.9%.

As to `CC(C)(c1cccs1)c1cscc1C(=O)O`, the growth inhibition is -0.85% in experiment [1]; -6.8% in experiment [2]; -13.3% in experiment [3]; -28.8% in experiment [4]; -9.35% in experiment [5]; 16.7% in experiment [6].

For `Cc1nnc2cc1CCCCCCCCC2`, the growth inhibition in experiment [1] is 11.8%; in experiment [2] it was 6.25%; in experiment [3], 4.8%; in experiment [4] it was 5.2%; in experiment [5] it was -10.8%; in experiment [6], 4.9%.

In the case of `Cc1c(N2CCCC2)cc2c(c1-n1cccc1)C(C)(C)CC2(C)C`, the growth inhibition was -21% in experiment [1]; -14.2% in experiment [2]; 1.55% in experiment [3]; 16.3% in experiment [4]; 6.7% in experiment [5]; 2.8% in experiment [6].

`Cc1c(/C=N/N(C)C)oc2c1cc(O)c1ncccc12`: the growth inhibition in experiment [1] is 2.95%; in experiment [2] it was -4.4%; in experiment [3], 20.4%; in experiment [4] it was -1.9%; in experiment [5], 4.65%; in experiment [6] it was 2.35%.

As for `O=C1C(=O)c2ccccc2C(O)=C1Br`, the growth inhibition in experiment [1] is 27.9%; in experiment [2], 39.4%; in experiment [3], 49.4%; in experiment [4], -61%; in experiment [5] it was 28.4%; in experiment [6], 29.8%.

Turning to `CCOC(=O)C1=C(C)OC(C)(OC(C)=O)C1=O` (stereo not drawn), the growth inhibition was 14.1% in experiment [1]; -1.9% in experiment [2]; 2.8% in experiment [3]; -25.9% in experiment [4]; -6.9% in experiment [5]; 13.8% in experiment [6].

For `COC1/C=C/OC2(C)Oc3c(C)c(O)c4c(O)c(c5c(nc(-c6ccco6)n5-c5ccccc5)c4c3C2=O)NC(=O)/C(C)=C\C=C\C(C)C(O)C(C)C(O)C(C)C(OC(C)=O)C1C` (stereo not drawn), the growth inhibition in experiment [1] was -6.2%; in experiment [2] it was -13.8%; in experiment [3], -19.8%; in experiment [4], 14.2%; in experiment [5] it was -18.8%; in experiment [6] it was -22.7%.

On to `COc1cc2nncc(SCc3ccc(Cl)cc3Cl)c2cc1OC`, for which the growth inhibition in experiment [1] was 16.9%; in experiment [2], 2.9%; in experiment [3], -1.65%; in experiment [4], 23.8%; in experiment [5] it was 1.2%; in experiment [6] it was 8.25%.

For the compound `CCOC(=O)/C(F)=C/c1cccc([N+](=O)[O-])c1`, the growth inhibition in experiment [1] was 13.4%; in experiment [2], 8.8%; in experiment [3], -5.35%; in experiment [4], 10.1%; in experiment [5] it was 7.95%; in experiment [6], 19.8%.

With `CCOC(=O)CCCc1ccccc1`, the growth inhibition in experiment [1] was -13.2%; in experiment [2] it was -32.5%; in experiment [3], -2.65%; in experiment [4], 32.2%; in experiment [5] it was 4.05%; in experiment [6], -2.25%.

As to `Cc1cn(C2CC(OC(=O)C(Cc3ccccc3)NC(=O)OCc3ccccc3)C(COC(=O)C(Cc3ccccc3)NC(=O)OCc3ccccc3)O2)c(=O)[nH]c1=O` (stereo not drawn), the growth inhibition was -14.9% in experiment [1]; -3.65% in experiment [2]; -13.3% in experiment [3]; -26.7% in experiment [4]; -12.9% in experiment [5]; 14.3% in experiment [6].

For `CC(C)C(=O)NCCc1ccccc1`, the growth inhibition in experiment [1] is 0%; in experiment [2], 0.45%; in experiment [3] it was -3.15%; in experiment [4], -26.6%; in experiment [5], -0.45%; in experiment [6], 2.95%.

In the case of `O=c1[nH]cc(CNc2ccccc2)c(=O)[nH]1`, the growth inhibition is -5.5% in experiment [1]; 4.75% in experiment [2]; -9.45% in experiment [3]; -27.8% in experiment [4]; -18.2% in experiment [5]; 8.5% in experiment [6].

Turning to `CN1CCC(Cl)(C(=O)c2ccccc2)CC1`, the growth inhibition was 26.2% in experiment [1]; 4.35% in experiment [2]; 25.6% in experiment [3]; -9.5% in experiment [4]; 5% in experiment [5]; 8.25% in experiment [6].
